TDP1 cell noCPT: qHTS for Inhibitors of human tyrosyl-DNA phosphodiesterase 1 (TDP1): qHTS in cells in absence of CPT; DT40 Tdp1-/- hTDP1 cells, no CPT, ATP luminescence, 48 h; Potency, µM (doses to about 46.2 µM), without a hit: at the highest dose activity change, negative = growth inhibition, usual class: inhibitors; actives 15% (n = 420,000); note: % is set by controls: 0 for no effect and ±100 for the full control effect; nearly all actives have a fitted effect of over 55% in size
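Chicken DT40 Tdp1-/- cells complemented with human TDP1, screened without camptothecin (DMSO vehicle only), 400 cells/well. Compounds pin-transferred, cells incubated at 37 °C for at least 48 hr. Growth read as ATP-dependent luminescence (CellTiter-Glo, 30 min at RT).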
ClpP mod: qHTS Assay for Activators of ClpP; actives 1.9% (n = 340,000); purified B. subtilis ClpP, FRET peptide cleavage, 20 min; AID 651965, 2013; Potency, µM (highest dose often 57.5 µM), without a hit: at the top dose activity change, negative = active; active = well fitted falling curve with a large enough effect; inconclusive = small, poorly fitted or top-dose-only effect; inactive = no such curve, though single readings can be large or run the other way; note: the source files actives as falling curves though it sought activators and does not explain the sign; nearly all actives have a fitted effect of over 65% in size
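ClpP 10 microg/mL final, pH 8 Tris/KCl buffer with BSA, glycerol, Tween-20; compound pinned in; FRET-FV substrate; RT 20 min; Ex320/Em430; ΔFRET vs ADEP 5.8 microM, DMSO, no enzyme.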
TDP1 block: inhibitors of human tyrosyl-DNA phosphodiesterase TDP1; Q9NUW8; recombinant TDP1, AlphaScreen DNA substrate cleavage; Potency, µM (doses to about 130 µM), without a hit: top-dose activity change, negative = inhibition, hits mostly inhibitors; actives 0.28% (n = 350,000); AID 485290; note: % is set by controls: 0 for no effect and ±100 for the full control effect; nearly all actives have a fitted effect of over 40% in size
Target sequence (Q9NUW8 whole entry, looked up): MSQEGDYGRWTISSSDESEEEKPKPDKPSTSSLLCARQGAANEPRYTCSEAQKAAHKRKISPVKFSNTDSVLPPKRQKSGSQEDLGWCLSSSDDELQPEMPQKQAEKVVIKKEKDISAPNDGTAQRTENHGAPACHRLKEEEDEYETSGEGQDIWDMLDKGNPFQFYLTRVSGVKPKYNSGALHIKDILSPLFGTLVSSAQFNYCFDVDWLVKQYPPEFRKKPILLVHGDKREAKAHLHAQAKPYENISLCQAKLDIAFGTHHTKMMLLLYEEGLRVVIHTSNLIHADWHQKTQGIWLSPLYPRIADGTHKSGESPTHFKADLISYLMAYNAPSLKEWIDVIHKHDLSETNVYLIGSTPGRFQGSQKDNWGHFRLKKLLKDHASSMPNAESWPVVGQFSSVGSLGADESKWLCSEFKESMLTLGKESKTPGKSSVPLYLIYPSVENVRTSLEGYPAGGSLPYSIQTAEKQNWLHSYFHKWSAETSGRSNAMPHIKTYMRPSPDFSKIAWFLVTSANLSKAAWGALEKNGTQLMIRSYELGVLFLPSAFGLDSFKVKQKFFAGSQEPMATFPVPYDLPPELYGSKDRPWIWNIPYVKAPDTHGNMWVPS
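Here, a 5' biotin and 3' phosphotyrosine-FITC DNA oligonucleotide reports Tdp1 activity: intact substrate bridges AlphaScreen beads, while cleavage leaves a 3' phosphate and drops signal. All incubations at room temperature.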
DT40 TDP1 CPT: DT40-hTDP1 cell growth loss with CPT. Potency, µM (doses to about 46.2 µM), without a hit: top-dose activity change, negative = growth inhibition, usual class: inhibitors. chicken DT40 Tdp1-/-;hTDP1 cells + 20 nM CPT, ATP luminescence, 48 h. actives 12% (n = 420,000); note: % is set by controls: 0 for no effect and ±100 for the full control effect; nearly all actives have a fitted effect of over 55% in size
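Chicken DT40 Tdp1-/- cells complemented with human TDP1, 400 cells/well, exposed to compounds plus 20 nM camptothecin for at least 48 h at 37 C; viability read as ATP content by CellTiter-Glo luminescence.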
Numbers without * were called inactive; ? = inconclusive; . = not tested or not shown; [ ] = another dose, or the depositor's remark. An excerpt weighted towards active compounds, which were near 17% of everything screened. Unless noted, calls come from the whole dose curve; as a rule, active = well fitted curve in the direction sought with a large enough effect; inconclusive = small, poorly fitted or top-dose-only effect, or another doubt; inactive = no such curve, though single readings can be large; an effect the other way counts as inactive or inconclusive. Potency is the fitted concentration of half-maximal effect.

SMILES	TDP1 cell noCPT	ClpP mod	TDP1 block	DT40 TDP1 CPT
c1ccc(-c2cc(-c3nnc4n3N=C(c3ccc5ccccc5c3)CS4)[nH]n2)cc1	?	1.8%	0.0%	?
COC(=O)[C@@]12C[C@@H](CC(=O)NCc3ccccc3)C(=O)N(Cc3ccccc3)C1=CCC(C)(C)C2	?	0.5%	.	20.6µM*
CCN(CC)C(=O)Cn1cc(C(=O)C(=O)N2CCN(c3ccc(OC)cc3)CC2)c2ccccc21	8.9%	-0.6%	6.0%	-12.9%
O=C(CSC1=Nc2ccccc2C2=NC(Cc3ccccc3)C(=O)N12)Nc1ccccc1F (stereo not drawn)	?	-12.5%	8.8%	23.1µM*
COc1ccccc1C1CC(c2ccco2)=NN1S(C)(=O)=O (stereo not drawn)	?	-25.8%	-1.2%	20.6µM*
Cc1cc(C)c(OCCNCc2ccccc2)c(C)c1	?	0.8%	.	?
COc1ccc(Nc2ncc3c(n2)CCN(Cc2ccc(Br)s2)C3)c(OC)c1	13µM*	-27.2%	6.2%	20.6µM*
COc1cc(OC)cc(C(=O)NCCC(c2ccccc2)c2ccccc2)c1	?	-9.4%	.	?
Cc1ccc(-c2nc3ccccc3c(=O)n2O)cc1	-8.3%	.	.	20.1%
N#Cc1cccnc1N1CCN(C(=O)c2cccc3c2C(=O)c2ccc(Cl)cc2S3(=O)=O)CC1	16.4µM*	-1.3%	1.6%	?
Cn1cncc1CNc1ncnc2ccc(-c3ccc4c(c3)OCO4)cc12	.	.	4.7%	.
COc1ccc(OCCC(=O)OCC(=O)NC2CCCCC2)cc1	-12.7%	0.9%	-0.2%	13.6%
COc1ccc(C(=O)NNC(=S)NC(=O)c2cc(-c3ccccc3)nc3ccccc23)cc1	16.4µM*	-7.6%	12.8%	?
COc1ccc(-c2[nH]ncc2CN(C)Cc2nonc2C)c(OC)c1	-4.7%	-4.7%	0.0%	-4.5%
CCN(c1ccccc1)S(=O)(=O)c1ccc(Cl)c(NC(=O)Nc2ccc(Cl)cc2C#N)c1	16.4µM*	-1.6%	7.1%	16.4µM*
Cc1ccccc1OCCCCn1c(CCNC(=O)C(C)(C)C)nc2ccccc21	8.2µM*	1.8%	6.1%	13µM*
Cc1ccc(C(=O)c2coc3ccc(O)c(CN4CCN(C)CC4)c23)cc1	18.4µM*	1.0%	8.0%	13µM*
Cc1ccc(S(=O)(=O)c2nc(-c3ccco3)oc2SCc2ccccc2Cl)cc1	?	-4.7%	0.0%	?
COc1ccc(CNC(=O)c2cc(-c3cccs3)nc3ccccc23)c(OC)c1	?	-7.6%	-1.8%	2.59µM*
CCc1cccc(CC)c1NC(=S)/C(=C(\[O-])c1ccc(Cl)s1)[n+]1ccccc1	1.84µM*	-1.5%	2.9%	2.31µM*
Cc1ccc(-c2nn3c(-c4ccccc4)nnc3o2)cc1	?	-4.7%	.	?
Cc1cc2ccccn2c1C(=O)c1ccc(S(=O)(=O)N(C)C)cc1	23.1µM*	0.7%	5.4%	18.4µM*
Cn1c(=O)c2c(nc(SCc3cccnc3)n2Cc2ccccc2)n(C)c1=O	?	-1.6%	5.9%	?
COc1ccc(C(C#N)=C2C=CC(=NO)C=C2)cc1	10.3µM*	.	10.5%	5.17µM*
O=C(Nc1cccc2nsnc12)c1cccnc1Cl	-25.7%	?	0.0%	-23.9%
SMILES	TDP1 cell noCPT	ClpP mod	TDP1 block	DT40 TDP1 CPT
O=C(CN1C(=O)CC(c2ccccc2)=Nc2ccccc21)Nc1ccc(Br)cc1	20.6µM*	-4.0%	7.1%	?
O=C1c2ccccc2C(O)N1Cc1ccc2c(c1)OCO2 (stereo not drawn)	-13.7%	-1.8%	-5.9%	5.7%
Cc1cccc(NC(=O)C(=O)NCC(c2cccnc2)N2CCN(Cc3ccccc3)CC2)c1 (stereo not drawn)	16.4µM*	-0.4%	2.6%	23.1µM*
COc1cc(NC(=S)NCCC(c2ccccc2)c2ccccc2)cc(OC)c1	18.4µM*	.	0.0%	?
COc1ccc(C(=O)Cn2cc([N+](=O)[O-])nc2C)cc1	10.6%	-0.8%	.	-15.3%
COC(=O)[C@]12CCCCC=C1N(CCc1ccc(OC)c(OC)c1)C(=O)[C@H](CC(=O)N1CCC(c3ccccc3)CC1)C2	8.2µM*	1.6%	.	8.2µM*
O=S(=O)(c1cccs1)N1CCN(Cc2cccc(F)c2)CC1	2.6%	-0.7%	1.0%	-23.6%
C/C(=N\Nc1nc(C)c(C)s1)c1ccc([N+](=O)[O-])cc1	20.6µM*	.	8.8%	?
CC(=O)NC(c1ccc(Cl)cc1Cl)c1ccc2cccnc2c1O (stereo not drawn)	4.61µM*	-1.9%	.	3.66µM*
COc1ccc(-c2noc(CCCC(=O)NCc3ccco3)n2)cc1OC	?	28.2µM*	5.0%	-0.9%
COc1ccc(CCNC(=O)c2cc3ccc(Cl)cc3nc2N)cc1	5.8µM*	-20.8%	.	?
COC(=O)c1ccc(NC(=S)NCCC2=CCCCC2)cc1	-23.0%	-1.0%	4.1%	-11.9%
COc1ccc(C(=O)NCc2nnc(SCC(=O)N3CCCC3)o2)cc1OC	10.9%	-7.1%	1.0%	11.8%
COc1ccc(NC(=O)N2CCN(S(C)(=O)=O)CC2)cc1	?	.	-2.6%	23.1µM*
CCCCC(=O)NCCc1c(Cc2ccccc2)[nH]c2ccccc12	18.4µM*	.	15.8%	?
CC[C@]12c3[nH]c4ccc(OC)cc4c3CCN1C(=O)C(CC(=O)NCCCN(C)C)C[C@@H]2C(=O)N1CCN(C(=O)c2ccco2)CC1 (stereo partly drawn)	-8.8%	-0.2%	0.9%[56.1 µM]	-1.9%
Cc1ccccc1CN1CCc2nnc(C(C)NC(=O)C3CCN(C)CC3)n2CC1 (stereo not drawn)	2.3%	.	.	-1.5%
COc1ccc(-c2nnn(CC(=O)N(CC(=O)NC3CCCC3)Cc3cccs3)n2)cc1OC	-22.8%	0.1%	0.0%	-14.6%
Cc1c(C(=O)N2CCCCCC2(C)C(=O)NCC(C)C)oc2ccccc12 (stereo not drawn)	18.4µM*	-1.3%	.	?
COc1ccc2c(c1)-c1nc(-n3ncc(C(=O)NC(C)(C)CO)c3C3CC3)ncc1CC2	?	.	.	12.4%[9.04 µM]
COc1ccc(S(=O)(=O)N2CCN(C(=O)CCNC(=O)c3ccccc3Cl)CC2)cc1	-24.1%	-2.7%	-2.4%[56.1 µM]	-14.7%
Cc1cccc(NC2=CC(c3cccc(Br)c3)N(c3cccc(C)c3)C2=O)c1 (stereo not drawn)	8.2µM*	0.4%	3.2%	?
CC#CCN1c2ccccc2[C@]23C[C@@H](C(=O)OC)N(C(=O)COCc4ccccc4)C2=NC(C(=O)OC)=C(C(=O)OC)[C@H]13	.	.	13.7%[12.3 µM]	.
